# This is a sample that favours compounds with a hit; in the whole collection about 7.4% have one here.
# ELG1 genotoxic – qHTS screen for small molecules that induce genotoxicity in human embryonic kidney (HEK293T) cells expressing luciferase-tagged ELG1. HEK293T ELG1-luciferase reporter, luminescence, 16 h. Potency, µM (highest dose often 46 µM), without a hit: top-dose activity change, positive = activation, most hits filed as activators. actives 1.3% (n = 330,000). AID 504466, 2011; also: % of control where 0% means no effect; nearly all actives have a fitted effect of over 60% in size
#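 Genotoxicity was scored as increased ELG1-luciferase reporter signal, measured by ONE-Glo luminescence (30 min, room temperature). Compound or vehicle exposure of the HEK293T reporter cells lasted 16 hr at 37°C.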
# SMN2 splice up – qHTS Assay for Enhancers of SMN2 Splice Variant Expression | actives 2.8% (n = 210,000) | Potency, µM (highest dose often 46.1 µM), for the others: at the top dose activity change, positive = activation, usual class: activators | HEK293 SMN2-luciferase splicing reporter, luminescence, 30-36 h; also: % of control where 0% means no effect; nearly all actives have a fitted effect of over 55% in size
#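 HEK293 cells carry an SMN2 […]–luciferase reporter in which exon 7 inclusion puts luciferase in frame. Cells were plated 10-12 h before compound addition, then incubated 30-36 h at 37C. ONE-Glo luminescence was read; sodium butyrate at 4.5 mM final served as control.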
# Rab9 promoter act – qHTS Assay for Rab9 Promoter Activators. Huh7 Rab9 promoter-luciferase reporter, luminescence, 24 h. actives 2.8% (n = 320,000). AID 485297, 2010. Potency, µM (titrated, usually from 9.22 µM), without a hit: top-dose activation, negative = inhibition, most hits filed as activators; also: % of control where 0% means no effect; nearly all actives have a fitted effect of over 60% in size
#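 Measured in stably transfected Huh7 cells bearing a Rab9 promoter–luciferase construct: 24 h compound treatment at 37 °C, followed by luminescence detection.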
# NPC1 promoter act – qHTS Assay for NPC1 Promoter Activators. Potency, µM (titrated, usually from 9.22 µM), inactives show at the top dose activation, actives largely listed as activators. AID 485313, 2010. actives 2.4% (n = 320,000). Huh7 NPC1 promoter luciferase reporter, 24 h; also: % of control where 0% means no effect; nearly all actives have a fitted effect of over 60% in size
#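 Stable NPC1-promoter luciferase Huh7 line; cpd (DMSO) 24 h, 37 °C, 5% CO2; Amplite luciferase reagent 10 min RT; luminescence readout. qHTS format.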
# FLuc counter – qHTS profiling assay for firefly luciferase inhibitor/activator using purifed enzyme and Km concentrations of substrates (counterscreen for miR-21 project); Luciferin 4-monooxygenase (Photinus pyralis), P08659; purified FLuc, Km substrates, luminescence inhibition; Potency, µM (top dose mostly 57.5 µM), for inactives: at the highest dose activity change, negative = inhibition, actives largely listed as inhibitors; actives 6.9% (n = 360,000); AID 588342, 2011;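 also: plate controls were vehicle for no effect and reference inhibitor for full effect; nearly all actives have a fitted effect of over 55% in size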
# Target sequence (P08659 whole entry, looked up): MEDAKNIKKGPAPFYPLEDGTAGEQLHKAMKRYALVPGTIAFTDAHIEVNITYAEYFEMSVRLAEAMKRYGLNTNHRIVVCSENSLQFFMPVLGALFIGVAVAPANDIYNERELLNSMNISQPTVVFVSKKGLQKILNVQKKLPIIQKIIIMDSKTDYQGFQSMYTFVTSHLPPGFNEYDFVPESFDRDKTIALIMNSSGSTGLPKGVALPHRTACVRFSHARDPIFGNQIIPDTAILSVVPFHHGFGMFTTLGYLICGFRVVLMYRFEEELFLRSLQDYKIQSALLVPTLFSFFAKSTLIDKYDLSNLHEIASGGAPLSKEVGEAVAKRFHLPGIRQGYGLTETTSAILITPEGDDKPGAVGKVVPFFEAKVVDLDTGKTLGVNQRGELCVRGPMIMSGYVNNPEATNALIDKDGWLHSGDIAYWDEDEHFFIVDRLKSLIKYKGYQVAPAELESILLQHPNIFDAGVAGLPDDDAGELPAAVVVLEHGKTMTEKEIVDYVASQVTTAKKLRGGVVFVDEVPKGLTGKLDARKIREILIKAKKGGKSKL
#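 Biochemical qHTS of compounds, final roughly 60 µM downward over six points, against 10 nM purified firefly luciferase using Km concentrations of substrates (10 uM D-luciferin, 10 uM ATP) in Tris acetate pH 7.5 buffer; luminescence output.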
# * = called active by the depositor; u = inconclusive; x = no result shown; [ ] = dose if it differs, or a comment. Calls follow the shape of the dose curve; as a rule, active = well fitted curve in the direction sought with a large enough effect; inconclusive = small, poorly fitted or top-dose-only effect, or another doubt; inactive = no such curve, though single readings can be large; an effect the other way counts as inactive or inconclusive. Potency is read from the fitted curve at half-maximal effect.
SMILES,ELG1 genotoxic,SMN2 splice up,Rab9 promoter act,NPC1 promoter act,FLuc counter
CC(=O)Nc1c(C(=O)Nc2cccc(C)c2)nnn1-c1ccc(C)cc1,x,9%,x,x,17µM*
CCOc1ccc(S(=O)(=O)Nc2cccc(-c3ccc(N4CCC(C)CC4)nn3)c2)cc1,x,x,x,x,2.7µM*
COc1ccc(C(O)(CCc2ccccc2)CCN2CCCCC2)cc1 (stereo not drawn),u,-67%,-1%,2%,0%
Clc1nssc1=Nc1ccccc1,-7%,-12%,-3%,1%,21µM*
Nc1ccc2oc3ccccc3c2c1,22%,11µM*,u,u,u
O=C(CCc1nnc(CCc2c[nH]c3ccccc23)o1)NC1CCC1,u,x,3.5µM*,u,21µM*
O=C(O)c1cccc(Nc2nc(Nc3ccccc3)nc(N3CCCC3)n2)c1,-9%,4%,u,3.2µM*,u
CC(Oc1ccc2ccc(=O)oc2c1)C(=O)NCC1CCC(C(=O)O)CC1 (stereo not drawn),0%,x,5%,-2%,5%
CNc1nc(N)c(C(=O)Nc2cc(C)on2)s1,13%,14µM*,u,u,u
Cc1occc1C(=O)NNC(=S)Nc1ccccc1C(F)(F)F,4%,u,2.8µM*,u,-18%
CCOc1c(OC(C)=O)ccc(/C=C/c2ccc3cccc(OC(C)=O)c3n2)c1[N+](=O)[O-],-3%,24%,u,u,u
CCOC(=O)c1c(C)oc2nc(C)nc(NCCc3ccc(C)cc3)c12,x,x,x,x,-13%
COCCn1c(C)cc(C(=O)COC(=O)c2ccc3c(c2)NC(=O)CS3)c1C,1%,7%,1%,0%,13µM*
Cc1ccc(C2=CSC3=NNC4(CCCCC4)NN23)cc1,15%,-17%,4.5µM*,-14%,11µM*
COc1ccccc1NC(=O)C(=O)N/N=C/c1cccs1,u,10%[1.84 µM],u,26%,9.5µM*
COC(=O)c1ccc(OC)c(CN2CCCN(Cc3cc(C)ccc3C)S2(=O)=O)c1,-4%,x,-2%,1%,1%
CCC(CC)C(=O)Nc1cc(-c2nc3cccnc3s2)ccc1C,x,x,x,x,12µM*
O=C(Nc1ccc(N2CCCC2)cc1)C(Cl)c1ccccc1 (stereo not drawn),11%,-10%,25%,-1%,8.5µM*
CCCC(=O)Nc1sc(C)c(-c2ccc(OC)cc2)c1C#N,-3%,-4%,-2%,-1%,0%
Cc1nnc(NC(=O)c2ccc3c(c2)OCO3)s1,u,x,3.5µM*,u,13µM*
CCC(C)C(=O)Nc1nnc(-c2cccs2)s1 (stereo not drawn),u,6%,3.5µM*,u,u
COc1ccc(-c2nnc(SC(C)C(=O)Nc3ccc4c(c3)OCCO4)o2)cc1 (stereo not drawn),5.8µM*,18µM*,u,18%,u
Cc1ccc(CCNC(=O)c2ccc(NC3=NC4CS(=O)(=O)CC4S3)cc2)cc1 (stereo not drawn),2%,x,0%,0%,0%
O=C(O)c1ccc(CSc2nc3ccccc3o2)cc1,5%,-10%,0%,-1%,19µM*
CC(CCc1ccccc1)NC(=O)Cn1cccc1C(=O)c1ccccc1 (stereo not drawn),-4%,x,-1%,0%,1%
SMILES,ELG1 genotoxic,SMN2 splice up,Rab9 promoter act,NPC1 promoter act,FLuc counter
CC(C)c1ccc(OCc2cc(=O)n3c(-c4ccccc4)csc3n2)cc1,x,-20%,x,x,0%
Cc1ccccc1-c1noc(-c2ccc(Cl)cc2)n1,u,11µM*,2.8µM*,4µM*,1.1µM*
c1ccc(C2CCCN(Cc3nc(CC4CC4)no3)CC2)cc1 (stereo not drawn),12%,5%,24%,11%,24µM*
Cc1ccc(C(=O)NC(=S)N2CCN(C(=O)OC(C)(C)C)CC2)cc1Br,-8%,-8%,-1%,-1%,-1%
CCn1c(C)c(C)c2cc(C(=O)NC3CCCCCC3)ccc21,9%,x,u,16%,12µM*
CCOc1ccccc1NC(=O)c1ccccc1-c1nc(-c2ccccc2OC)no1,-18%,x,6%,2%,11µM*
Cn1c(NNC(=O)C(c2ccccc2)c2ccccc2)cc(=O)n(C)c1=O,-1%,-46%,3%,-2%,1%
O=C(N/N=C/c1ccccc1F)c1cccc2ccccc12,6%,x,u,u,-8%
CCN1C(=O)/C(=C/C2=Cc3ccccc3OC2C)SC1=S (stereo not drawn),0%,x,7%,-2%,13µM*
CC(=O)N(c1ccc(C)cc1)c1nc(C)cc(C)c1C#N,0%,x,-4%,-1%,0%
O=C(CN1C(=O)COc2ccccc21)NCCCN1CCOCC1,1%,x,1%,0%,4%
COc1cc(NC(=O)c2ccc3c(c2)OCCO3)ccc1NC(=O)c1ccccc1Cl,12%,x,-1%,10%,-2%
Cc1ccc(S(=O)(=O)N(C)C)cc1NC(=O)COC(=O)c1ccc2c(c1)OCCO2,0%,x,-2%,-5%,u
Oc1oc(-c2ccccc2)nc1C=NCc1ccccc1,21µM*,9%,25%,u,17µM*
CCOc1cccc2cc(-c3nc(-c4ccccc4C)no3)c(=O)oc12,x,x,x,x,0.54µM*
CC(C)c1ccc(CN(Cc2ccco2)c2cnc(S(C)(=O)=O)nc2C(=O)Nc2ccccc2)cc1,x,x,x,x,-2%
O=C(Nc1nc2ccccc2[nH]1)c1cc2ccccc2o1,2.3µM*,4.5µM*,1.1µM*,2.2µM*,1.3µM*
CC(C)CSc1ncnc2c1oc1nc3c(cc12)COC(C)(C)C3,13%,u,14%,14%,u
Oc1[nH]c2ccccc2c1C=Nc1ccc2c(c1)OCCO2,u,x,1.4µM*,u,0.85µM*
N/C(=N\OC(=O)COc1ccccc1)c1ccc(Cl)cc1,u,21%,0%,0%,u
Nc1nc(N2CCN(c3ccccn3)CC2)nc2ccccc12,u,x,3.5µM*,u,11µM*
Cc1nn(Cc2c(F)c(F)c(F)c(F)c2F)c(C)c1NC(=O)c1cccc(COc2ccccc2Cl)c1,u,10µM*,0.35µM*,0.5µM*,6µM*
Cc1ccc(NC(=S)N(Cc2ccc(Br)cc2)Cc2ccc(C(=O)O)cc2)cc1C,0%,-61%,-3%,5%,u
CC(=O)Oc1ccc(-c2csc(Nc3cccnc3)n2)cc1,9%,-13%,2%,17%,u
COc1ccc(C(=O)Nn2c(SCC(=O)NC3CCCCC3)nc3ccccc3c2=O)cc1,u,29%,4µM*,3.5µM*,1.9µM*
CC(=O)c1ccccc1NC(=O)COC(=O)c1cc(C)oc1C,0%,x,-2%,2%,5%
CC1=NN2C(=N)/C(=C\c3ccc(SCc4ccccc4)o3)C(=O)N=C2S1,3%,-18%,2%,-4%,-6%
CC(NC(=O)COC(=O)C1CCN(c2ccc(C(F)(F)F)cn2)CC1)c1ccc(Br)cc1 (stereo not drawn),17%,x,-3%,-4%,1%
COc1ccc(N2CC(NC(=O)c3ccc(S(=O)(=O)N4CCCCC4)cc3)CC2=O)cc1 (stereo not drawn),x,x,x,x,-6%
CC1CCCN(CCOc2ccc3ccccc3c2Br)C1 (stereo not drawn),14%,-11%,22%,14%,27µM*
